Compounds with a hit are over-represented: about 11% of the library has one in this group of screens.
VACV Venus inh = inhibitors of vaccinia virus (Venus reporter) | Vaccinia virus Venus reporter expression, fluorescence | Potency, µM (doses to about 36.5 µM), actives largely listed as inhibitors | 0.46% of 330,000 active; calls by dose curve; tested in A549 cells; note: nearly all actives have a fitted effect of over 30% in size
Pf growth 48h = inhibits P. falciparum growth in the first generation, 48 h; Potency, µM (series often up to 28.7 µM), actives largely listed as inhibitors; P. falciparum luciferase growth in erythrocytes, 48 h; 5.9% of 310,000 active
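Parasite viability was followed by luminescence of a genomically integrated firefly luciferase. Cultures held 0.1% parasitemia at 2% hematocrit (final), incubated under 5% CO2 at 37 C.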
HCV inh = HCV inhibition; Huh7.5.1 HCVcc-Cre infection, luciferase reporter, 44 h; Potency, µM (series often up to 41.8 µM), usual class: inhibitors; 3.4% of 340,000 active; AID 651820
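Cells seeded at 1,000/well and cultured 4 h, then compounds added followed by HCVcc-Cre virus (~0.5 moi). After 44 h further culture, luciferase substrate was added, plates held 15 min at room temperature, and luminescence read for 15 sec.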
NS1 function inh = inhibitors of influenza NS1 protein function; AID 2326; Potency, µM (titrated, usually from 46.1 µM); 0.4% of 270,000 active; calls by dose curve; note: actives are rising curves; nearly all actives have a fitted effect of over 50% in size
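In this qHTS, NS1 from influenza A is expressed in budding yeast, where it slows growth. Cells are switched from glucose to 2% galactose medium (pH 6.0, -URA), treated with compound, and growth recovery is read at OD600.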
VACV mCherry inh = inhibitors of vaccinia virus infection (mCherry reporter signal); 0.63% of 310,000 active; AID 720579; Vaccinia virus mCherry reporter infection, fluorescence; Potency, µM (highest dose often 36.5 µM), actives largely listed as inhibitors; calls by dose curve; tested in A549 cells; note: nearly all actives have a fitted effect of over 35% in size
Pf growth 96h = P. falciparum growth inhibition at 96 hours; P. falciparum luciferase reporter growth, 96 h; AID 504834; 6.9% of 320,000 active; Potency, µM (top dose mostly 28.7 µM), hits mostly inhibitors
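Cell-based qHTS: luciferase-tagged P. falciparum in erythrocytes (2% hematocrit, 0.05% parasitemia final) incubated with compounds for 96 hours, 37 C, 5% CO2; luciferase detection reagent then added and luminescence measured.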
A number is an active result; 0 = inactive; ? = inconclusive; - = not tested or not shown; [ ] = dose if it differs, or a comment. Unless noted, calls come from the whole dose curve; as a rule, active = well fitted inhibition curve with a large enough effect; inconclusive = small, poorly fitted or top-dose-only effect, or another doubt; inactive = no such curve, though single readings can be large or run the other way.

SMILES	VACV Venus inh	Pf growth 48h	HCV inh	NS1 function inh	VACV mCherry inh	Pf growth 96h
COc1ccc(NC(=O)Nc2ccccc2OC)cc1	0	0	0	0	0	-
O=C(CSc1nnc(CNC(=O)c2ccco2)o1)Nc1cccc(Cl)c1	-	0	0	0	-	5.9µM
Cc1nc(Nc2ccccc2)[nH]c(=O)c1CCC(C)C	-	?	0	0	-	-
COC(=O)N/N=C\c1ccccc1OC/C=C/c1ccccc1	0	?	?	0	0	9.3µM
CS(=O)(=O)N(Cc1ccc(C(=O)N2CCc3ccccc3C2)cc1)c1ccccc1	0	0	?	0	0	0
COc1ccccc1N(C)S(=O)(=O)c1ccc(C(=O)OCC(=O)N2CCCCCC2)cc1	0	0	0	-	0	?
CC(C)n1cnc2c(NCc3ccccc3)nc(NCCO)nc21	0	-	-	-	0	-
CN([C@@H](C(=O)OC(C)(C)C)c1ccccc1)S(=O)(=O)c1cccc(S(=O)(=O)N(C)[C@@H](C(=O)OC(C)(C)C)c2ccccc2)c1	0	?	0	0	?	2.1µM
Cc1ccc(CNC(=O)c2cn(C3CCCCC3)c(=O)c3c2c2ccccc2n3C)o1	0	-	0	0	0	0
COc1nn(C(C)C(=O)N2N=C(C(F)F)CC2(O)C(F)F)cc1[N+](=O)[O-] (stereo not drawn)	-	0	0	0	-	0
CC(C)(C)c1ccc(C(=O)N/C(=C\c2ccco2)C(=O)O)cc1	0	0	0	0	0	0
Cc1nnc(NCCN2CCOCC2)[nH]c1=O	0	0	0	0	0	0
CC(Sc1nnnn1-c1ccccc1)C(=O)Nc1ccccc1-c1ccccc1 (stereo not drawn)	0	?	0	?	0	2.94µM
COC(=O)c1ccc(SCC(=O)NCc2ccccc2)c([N+](=O)[O-])c1	0	-	14.1µM	0	0	2.62µM
COc1ccccc1C(=O)Oc1ccc(C(c2c(C)[nH][nH]c2=O)c2c(C)[nH][nH]c2=O)cc1	0	-	-	-	0	-
CC(=O)[C@@]1(O)C(C)CC2C3C=C(C)C4=Cc5c(cnn5-c5ccccc5)C[C@]4(C)C3C(O)C[C@@]21C (stereo partly drawn)	?	5.2µM	7.1µM	?	0	10µM
CCN(CC(=O)Nc1ccccc1C(F)(F)F)C(=O)CCSc1ccc(F)cc1	?	0	0	-	0	0
CCC(C)NS(=O)(=O)c1cccs1 (stereo not drawn)	0	0	?	0	0	0
CSc1ccc(Cl)c(C(=O)OCC(=O)N2CCN(C(=O)c3ccco3)CC2)c1	-	0	0	-	-	0
CCN1C(=NCCOC)N[C@@H](c2cccc(C(F)(F)F)c2)C(C(=O)OC)=C1C	0	0	?	0	0	2.08µM
COc1ccc(OC)c(CCNC(=O)C(C)n2nc(C)c3c(C)n(-c4ccc(C)cc4)nc3c2=O)c1 (stereo not drawn)	0[7.34 µM]	?	2.82µM	0	0[7.34 µM]	?
CC1=NN(c2ccccc2)C(=O)C1(C)C	0	0	0	0	-	9.28µM
CCCOc1ccc(/C=N/Nc2cc(N3CCOCC3)ncn2)c(O)c1	-	2.08µM	?	0	-	0
O=C(N/N=C/c1ccc2c(c1)OCO2)c1ccc2ccccc2n1	0	0	0	-	0	0
Cc1ccccc1NC(=S)NC(NC(=O)COc1ccccc1)C(Cl)(Cl)Cl (stereo not drawn)	0	0	0	0	?	?
SMILES	VACV Venus inh	Pf growth 48h	HCV inh	NS1 function inh	VACV mCherry inh	Pf growth 96h
Cc1cccc(N/N=C(\C(N)=O)C2=NC(C)(C)Cc3ccccc32)c1	?	5.9µM	11µM	0	?	4.7µM
Cc1nnc(NC(=O)CN2CCN(Cc3ccccc3Cl)CC2)s1	-	0	0	0	-	?
O=C(Nc1nnc(Cc2ccccc2)s1)Nc1ccccc1F	-	0	0	0	-	14.7µM
COc1ccc(CN2C(=O)C(Cc3ccccc3)Nc3ncnc(N4CCCCC4)c32)cc1 (stereo not drawn)	0	5.2µM	0	-	0	12µM
O=C(COC(=O)c1ccc(O)cc1O)N=c1sccn1Cc1ccccc1Cl	0	?	7.9µM	-	?	?
Cc1ccc(Cn2ccsc2=NC(=O)COC(=O)c2ccc(O)cc2O)cc1	-	?	11µM	0	-	?

Bioassay records as filed in PubChem.
